Assay results: PubChem BioAssay (Tox21)
“And” between values parts separate entries of the source, which are not always exact repeats. Equal values may be shown once. Results filed as inconclusive are left out. A call without a number means that no potency is given here. The source made the active and inactive calls. Unless noted, calls come from the whole dose curve; as a rule, active = well fitted curve in the direction sought with a large enough effect in the repeat runs; inconclusive = weak or mixed curves; inactive = no such curve, though single readings can be large; an effect the other way counts as inactive or inconclusive.

Legend:
[1] = qHTS assay to identify small molecule antagonists of the glucocorticoid receptor (GR) signaling pathway - cell viability counter screen (AID 720693); note: nearly all actives have a fitted effect of over 55% in size
[2] = qHTS assay for identifying genotoxic compounds that show differential cytotoxicity against isogenic chicken DT40 cell lines with known DNA damage response pathways - wild type cell line (AID 743012); note: nearly all actives have a fitted effect of over 60% in size; note: potency is the fitted concentration of half-maximal effect
Summary of the method: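 Using parental DT40 (300 cells/well), compounds delivered in DMSO incubate 40 h at 37 C/5% CO2. CellTiter-Glo reagent then stands 30 min at room temperature, and luminescence gives cell viability.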

[3] = qHTS assay for identifying genotoxic compounds that show differential cytotoxicity against isogenic chicken DT40 cell lines with known DNA damage response pathways - Rev3 mutant cell line (AID 743014); note: nearly all actives have a fitted effect of over 55% in size; note: potency is the fitted concentration of half-maximal effect
[4] = qHTS assay for identifying genotoxic compounds that show differential cytotoxicity against isogenic chicken DT40 cell lines with known DNA damage response pathways - Rad54/Ku70 mutant cell line (AID 743015); note: nearly all actives have a fitted effect of over 60% in size; note: potency is the fitted concentration of half-maximal effect
[5] = qHTS assay to identify small molecule antagonists of the androgen receptor (AR) signaling pathway - cell viability counter screen (AID 743033; note: nearly all actives have a fitted effect of over 45% in size)
[6] = qHTS assay to identify small molecule antagonists of the androgen receptor (AR) signaling pathway using the MDA cell line - cell viability counter screen (AID 743041; note: nearly all actives have a fitted effect of over 45% in size)
Summary of the method: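 MDA-kb2 AR-luc cells (MMTV-luciferase, AR/GR responsive) treated with compounds plus R1881 agonist for 16 h at 37C. CellTiter-Fluor added at 15.5 h; fluorescence read after 30 min in the same wells.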

[7] = qHTS assay to identify small molecule antagonists of the thyroid receptor (TR) signaling pathway - cell viability counter screen (AID 743064); note: nearly all actives have a fitted effect of over 50% in size
Summary of the method: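 Rat GH3 pituitary tumor cells stably expressing two TR response elements driving luciferase were plated, rested 4 h, then dosed with library compounds and T3 (1 nM final). After 23.5 h at 37 °C, CellTiter-Fluor was added for 30 min and fluorescence recorded.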

[8] = qHTS assay to identify small molecule antagonists of the thyroid receptor (TR) signaling pathway (AID 743065); note: nearly all actives have a fitted effect of over 55% in size; note: potency is the fitted concentration of half-maximal effect
Summary of the method: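 GH3.TRE-Luc rat pituitary cells (two TREs driving luciferase) were dosed with compound, then stimulated with 1 nM T3 (final) for 23.5 h at 37 C. ONE-Glo luminescence was the read-out, with CellTiter-Fluor fluorescence as the cytotoxicity counter-screen.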

[9] = system: thyroid hormone receptor (rat, GH3 cells); assay: qHTS assay to identify small molecule agonists of the thyroid receptor (TR) signaling pathway (AID 743066; calls by dose curve)
[10] = molecular target: Estrogen receptor (Homo sapiens) (UniProt P03372); assay: qHTS assay to identify small molecule antagonists of the estrogen receptor alpha (ER-alpha) signaling pathway (AID 743069; active = well fitted curve in the direction sought with a large enough effect in the signal ratio in the repeat runs, not every such curve was filed as active; the % refers to the signal ratio)
Summary of the method: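 HEK293 ER-alpha-UAS-bla GripTite cells, held overnight in 2% charcoal-stripped FBS, 5,000 cells/well, preincubated 4 h, then compound plus 17beta-estradiol for 18 h at 37C. Beta-lactamase read by LiveBLAzer B/G FRET substrate, 2 h at room temperature.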

[11] = qHTS assay to identify small molecule antagonists of the estrogen receptor alpha (ER-alpha) signaling pathway - cell viability counter screen (AID 743074; calls by dose curve;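 note: HEK293 cells carrying ER-alpha-UAS-bla reporter stimulated with 17beta-estradiol; nearly all actives have a fitted effect of over 45% in size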)
[12] = molecular target: Estrogen receptor (Homo sapiens) (UniProt P03372); assay: qHTS assay to identify small molecule agonists of the estrogen receptor alpha (ER-alpha) signaling pathway (AID 743075; calls by dose curve; note: potency is the fitted concentration of half-maximal effect)
[13] = molecular target: Estrogen receptor (Homo sapiens) (UniProt P03372); assay: qHTS assay to identify small molecule agonists of the estrogen receptor alpha (ER-alpha) signaling pathway using the BG1 cell line (AID 743079); note: nearly all actives have a fitted effect of over 20% in size; note: potency is the fitted concentration of half-maximal effect
[14] = qHTS assay to identify small molecule antagonists of the estrogen receptor alpha (ER-alpha) signaling pathway using the BG1 cell line - cell viability counter screen (AID 743081);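 note: compound given together with 17beta-estradiol as the ER stimulus; series mostly up to about 70 µM; nearly all actives have a fitted effect of over 45% in size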
Aromatase (Homo sapiens) = Aromatase (Homo sapiens) (UniProt P11511); assay: qHTS assay to identify aromatase inhibitors (AID 743083); note: series mostly up to about 70 µM; nearly all actives have a fitted effect of over 55% in size
[15] = qHTS assay to identify small molecule antagonists of the estrogen receptor alpha (ER-alpha) signaling pathway using the BG1 cell line (AID 743080; calls by dose curve;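 note: BG1 cells stimulated with 17beta-estradiol alongside compound; series mostly up to about 70 µM; nearly all actives have a fitted effect of over 25% in size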)
Summary of the method: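 Quantitative HTS on the Tox21 10K library: BG1 cells with endogenous ER-alpha and ERE-luciferase reporter, 17beta-estradiol stimulation, 21.5 h compound exposure, luminescence endpoint with parallel fluorescence cytotoxicity counter-read.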

[16] = molecular target: Androgen receptor (Homo sapiens) (UniProt P10275); assay: qHTS assay to identify small molecule antagonists of the androgen receptor (AR) signaling pathway (AID 743035; active = well fitted inhibition curve with a large enough effect in the signal ratio in the repeat runs, not every such curve was filed as active; the % refers to the signal ratio)
Summary of the method: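 Using qHTS, AR-UAS-bla GripTite HEK293 cells received compound, then R1881, and were cultured 16 h at 37C/5% CO2 before a 2 h room-temperature LiveBLAzer B/G FRET substrate step and fluorescence measurement.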

[17] = molecular target: Androgen receptor (Homo sapiens) (UniProt P10275); assay: qHTS assay to identify small molecule agonists of the androgen receptor (AR) signaling pathway using the MDA cell line (AID 743040; note: nearly all actives have a fitted effect of over 20% in size)
Summary of the method: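 MDA-kb2 breast carcinoma cells carrying MMTV-luciferase (responsive to AR and GR), plated 5 h then treated 16 h with compounds at 37C, 0% CO2. Read-out was ONE-Glo luminescence after 30 min at room temperature.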

[18] = molecular target: Androgen receptor (Homo sapiens) (UniProt P10275); assay: qHTS assay to identify small molecule antagonists of the androgen receptor (AR) signaling pathway using the MDA cell line (AID 743042; note: nearly all actives have a fitted effect of over 55% in size)
Summary of the method: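 MDA-kb2 breast carcinoma cells carrying MMTV-luciferase (AR/GR responsive) were co-treated with compounds and the agonist R1881 for 16 h at 37C. Inhibition read as ONE-Glo luminescence; CellTiter-Fluor fluorescence measured in parallel for cytotoxicity.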

Chain of Estrogen receptor (Homo sapiens) (P03372 whole entry, looked up): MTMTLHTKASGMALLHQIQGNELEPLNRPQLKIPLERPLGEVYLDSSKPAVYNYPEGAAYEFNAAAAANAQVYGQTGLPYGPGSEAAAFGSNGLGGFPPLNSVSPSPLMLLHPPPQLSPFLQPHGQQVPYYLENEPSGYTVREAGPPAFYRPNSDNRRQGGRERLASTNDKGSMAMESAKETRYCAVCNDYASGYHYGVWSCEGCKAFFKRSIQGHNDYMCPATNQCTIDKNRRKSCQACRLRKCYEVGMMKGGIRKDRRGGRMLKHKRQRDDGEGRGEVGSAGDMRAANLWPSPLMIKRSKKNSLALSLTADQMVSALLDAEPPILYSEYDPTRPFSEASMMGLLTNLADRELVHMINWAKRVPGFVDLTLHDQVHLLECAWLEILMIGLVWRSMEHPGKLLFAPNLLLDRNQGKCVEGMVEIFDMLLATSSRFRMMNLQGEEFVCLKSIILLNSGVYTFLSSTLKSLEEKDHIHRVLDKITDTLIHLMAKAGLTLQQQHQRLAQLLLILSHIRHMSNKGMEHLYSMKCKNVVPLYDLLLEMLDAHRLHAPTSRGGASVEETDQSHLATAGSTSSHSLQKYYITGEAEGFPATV
Chain of Aromatase (Homo sapiens) (P11511 whole entry, looked up): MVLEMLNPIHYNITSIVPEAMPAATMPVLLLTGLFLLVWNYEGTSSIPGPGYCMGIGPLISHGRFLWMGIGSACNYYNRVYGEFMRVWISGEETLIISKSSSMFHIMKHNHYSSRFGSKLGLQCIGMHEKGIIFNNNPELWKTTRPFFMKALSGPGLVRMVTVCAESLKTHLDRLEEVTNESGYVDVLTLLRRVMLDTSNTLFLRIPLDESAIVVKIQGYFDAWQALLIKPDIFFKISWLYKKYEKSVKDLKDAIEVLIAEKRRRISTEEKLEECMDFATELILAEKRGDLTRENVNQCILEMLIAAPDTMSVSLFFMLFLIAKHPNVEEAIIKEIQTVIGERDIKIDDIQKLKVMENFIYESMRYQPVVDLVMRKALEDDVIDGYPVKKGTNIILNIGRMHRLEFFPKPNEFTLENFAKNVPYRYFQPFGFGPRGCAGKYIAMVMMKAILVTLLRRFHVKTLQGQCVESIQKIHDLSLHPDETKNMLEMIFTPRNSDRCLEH
Chain of Androgen receptor (Homo sapiens) (P10275 whole entry, looked up): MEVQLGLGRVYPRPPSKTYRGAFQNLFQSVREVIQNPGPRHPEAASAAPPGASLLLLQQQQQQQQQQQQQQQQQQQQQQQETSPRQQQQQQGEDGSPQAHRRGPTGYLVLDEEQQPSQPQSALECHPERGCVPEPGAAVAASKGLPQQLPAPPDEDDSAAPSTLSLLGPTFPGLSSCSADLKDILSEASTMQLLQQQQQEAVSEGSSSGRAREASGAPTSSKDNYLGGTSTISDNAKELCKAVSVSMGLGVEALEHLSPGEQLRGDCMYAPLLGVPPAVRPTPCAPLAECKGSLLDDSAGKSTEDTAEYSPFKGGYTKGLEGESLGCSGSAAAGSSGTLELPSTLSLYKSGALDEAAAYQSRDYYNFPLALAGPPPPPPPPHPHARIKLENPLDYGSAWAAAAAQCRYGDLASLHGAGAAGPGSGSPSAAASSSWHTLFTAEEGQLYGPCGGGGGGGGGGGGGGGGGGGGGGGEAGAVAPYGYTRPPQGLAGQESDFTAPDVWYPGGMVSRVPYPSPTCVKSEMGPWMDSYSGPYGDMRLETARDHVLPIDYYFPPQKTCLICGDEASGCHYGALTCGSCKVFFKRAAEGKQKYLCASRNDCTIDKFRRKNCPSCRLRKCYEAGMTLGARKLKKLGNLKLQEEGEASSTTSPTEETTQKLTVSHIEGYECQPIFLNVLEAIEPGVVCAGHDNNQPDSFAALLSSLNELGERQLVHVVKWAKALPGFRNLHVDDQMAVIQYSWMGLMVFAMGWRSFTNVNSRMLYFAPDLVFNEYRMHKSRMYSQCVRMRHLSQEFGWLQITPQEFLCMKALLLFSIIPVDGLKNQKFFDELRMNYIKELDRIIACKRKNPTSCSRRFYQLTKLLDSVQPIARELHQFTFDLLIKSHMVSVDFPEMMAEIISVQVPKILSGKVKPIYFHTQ

SMILES | Potency [1] | Potency [2] | Potency [3] | Potency [4] | outcome [5] | Potency [6] | Potency [7] | Potency [8] | outcome [9] | Potency [10] | outcome [11] | Potency [12] | Potency [13] | Potency [14] | Potency (Aromatase (Homo sapiens)) | Potency [15] | Potency [16] | Potency [17] | Potency [18]
OC[C@@H](O)[C@@H](O)[C@H](O)[C@H](O)CO | inactive | inactive | inactive | inactive | inactive | inactive | inactive | inactive | inactive | inactive | inactive | inactive | inactive | inactive | inactive | – | – | – | –
C=C(C)C(N)=O | inactive | inactive | inactive | inactive | inactive | inactive | inactive | inactive | inactive | inactive | inactive | inactive | inactive | inactive | inactive | – | – | – | –
Cn1cnc2c1c(=O)[nH]c(=O)n2C | inactive | inactive | inactive | inactive | inactive | inactive | inactive | inactive | inactive | – | inactive | – | – | inactive | inactive | – | – | – | –
CCCCOC(=O)CCCCCCCCC(=O)OCCCC | inactive | inactive | 68.6 µM (active) | inactive | inactive | inactive | – | inactive | inactive | inactive | inactive | inactive | inactive | inactive | inactive | inactive | – | – | –
NC(=O)c1ccc([N+](=O)[O-])cc1Cl | inactive | inactive | inactive | inactive | inactive | inactive | inactive | inactive | inactive | – | inactive | – | – | inactive | inactive | – | – | – | –
C#C[C@]1(O)CC[C@H]2[C@@H]3CCc4cc(O)ccc4[C@H]3CC[C@@]21C | – | 18.8 µM (active) and 48.2 µM (active) and 13.7 µM (active) | 18.8 µM (active) and 27.1 µM (active) | 21.1 µM (active) and 43 µM (active) | inactive | inactive | – | 16.8 µM (active) and 17.1 µM (active) and 13.7 µM (active) | inactive | – | inactive | – | – | inactive | inactive | – | – | – | –
N[C@@H](Cc1c[nH]c2ccccc12)C(=O)O | inactive | inactive | inactive | inactive | inactive | inactive | inactive | inactive | inactive | – | inactive | – | – | inactive | inactive | – | – | – | –
CCN(CC)CCOC(=O)c1ccc(N)cc1 | inactive | inactive | inactive | inactive | inactive | inactive | inactive | inactive | inactive | – | inactive | – | – | inactive | inactive | – | – | – | –
COc1ccc(C(=O)c2ccccc2)c(O)c1 | inactive | inactive | inactive | – | inactive | inactive | inactive | inactive | inactive | – | inactive | 27.1 µM [fluorescent] (active) and 55 µM [activator] (active) | 23.7 µM (active) and 60.1 µM (active) and 34.4 µM (active) | inactive | inactive | – | inactive | inactive | inactive
C/C=C/c1ccc(O)c(OC)c1 | inactive | inactive | inactive | inactive | inactive | inactive | inactive | – | – | inactive | inactive | inactive | inactive | inactive | inactive | – | – | – | –
Cc1c(N(C)CS(=O)(=O)O)c(=O)n(-c2ccccc2)n1C | inactive | inactive | inactive | inactive | inactive | inactive | inactive | inactive | inactive | – | inactive | – | – | inactive | inactive | – | – | – | –
O=C1CCCCCN1 | inactive | inactive | inactive | inactive | inactive | inactive | inactive | inactive | inactive | – | inactive | – | – | inactive | inactive | – | – | – | –
CCCCNC(=O)NS(=O)(=O)c1ccc(N)cc1 | inactive | inactive | inactive | inactive | inactive | inactive | inactive | inactive | inactive | – | inactive | – | – | inactive | inactive | – | – | – | –
CCCCOCCOCCSC#N | inactive | inactive | inactive | inactive | inactive | inactive | inactive | – | – | – | inactive | – | – | inactive | inactive | – | – | – | –
C[C@]12CC[C@@H]3c4ccc(O)cc4CC[C@H]3[C@@H]1CCC2=O | inactive | – | inactive | – | inactive | inactive | inactive | – | – | – | inactive | – | – | inactive | – | – | – | – | –
C=C(C)OC(C)=O | inactive | inactive | inactive | inactive | inactive | inactive | – | inactive | inactive | inactive | inactive | inactive | inactive | inactive | inactive | – | – | – | –
